Laboratory results taken from PubChem BioAssay AID2108 (National Center for Advancing Translational Sciences (NCATS), 2009).
Inconclusive results are not listed. Calls of active or inactive are those of the source. Calls follow the shape of the dose curve; as a rule, active = well fitted curve in the direction sought with a large enough effect; inconclusive = small, poorly fitted or top-dose-only effect, or effect the other way, or another doubt; inactive = no such curve, though single readings can be large or run the other way.

molecular target: Alpha-galactosidase A (Homo sapiens) (UniProt P06280); test: Confirmation of Inhibitors of Human alpha-Galactosidase Using Spleen Homogenate; details: alpha-galactosidase enzyme activity; series mostly up to 56.2 µM
Sequence (P06280 32-429 limits assumed): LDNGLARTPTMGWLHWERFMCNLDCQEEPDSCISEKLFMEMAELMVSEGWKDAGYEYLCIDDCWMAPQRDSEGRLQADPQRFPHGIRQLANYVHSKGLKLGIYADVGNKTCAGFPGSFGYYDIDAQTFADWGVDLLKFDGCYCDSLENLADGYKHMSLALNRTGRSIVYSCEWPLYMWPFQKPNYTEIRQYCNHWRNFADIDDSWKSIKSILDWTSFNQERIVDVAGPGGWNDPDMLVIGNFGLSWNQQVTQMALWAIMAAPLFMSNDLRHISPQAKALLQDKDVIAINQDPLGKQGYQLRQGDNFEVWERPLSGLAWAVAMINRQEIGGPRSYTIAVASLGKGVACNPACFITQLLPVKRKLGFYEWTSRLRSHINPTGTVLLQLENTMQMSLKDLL
Outline: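 Human spleen homogenate (1 ug) with 1 mM 4-methylumbelliferyl-alpha-D-galactopyranoside in citrate-phosphate pH 5.0, 0.01% Tween-20, 37C 40 min; compounds 0.5 nM–58 uM final. Stopped at pH 10, fluorescence Ex 365/Em 440; AC50 from Hill fits.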

outcome, inactive:
O=C(Nc1nnc(-c2cccc(F)c2)s1)Nc1ccccc1F
CCC1C(=O)NCCN1Cc1nc(-c2ccc(C)s2)oc1C (centres undefined)
CC(=O)Oc1ccc2cc(-c3nc(-c4ccccc4)c(C)s3)c(=O)oc2c1
CC1OC(OC2C(CO)OC(OC3C(CO)OC(O)C(O)C3O)C(O)C2O)C(O)C(O)C1NC1C=C(CO)C(O)C(O)C1O (centres undefined)
COc1cccc2ccc(/C=C/c3ccc4c(c3)OCO4)nc12
Cn1cnc2c(NCc3ccccc3)nc(NCCO)nc21
CC(=O)c1ccc(N2CCN(S(=O)(=O)c3ccc4c(c3)CC(=O)N4)CC2)cc1
Nc1ccccc1S(=O)(=O)N1CCOCC1
Cc1cccc2cc3c(NC(=O)c4ccccn4)nn(C)c3nc12
C=CCn1c2ccccc2c2nnc(SCC(=O)NC(C(=O)OC)C(C)C)nc21 (centres undefined)
Cc1ccc2nc(-c3ccccc3N)[nH]c2c1
O=S(=O)(c1ccccc1)N1CCN(S(=O)(=O)c2ccccc2)CC1
COc1cc(CNc2ccc(N3CCOCC3)cc2)cc(Br)c1OC
COc1ccccc1NC(=O)c1ccc(Br)o1
O=C1CCCC/C1=C\Nc1ccc(O)cc1
Cc1cc(/C=N/Nc2ccc([N+](=O)[O-])cn2)c(C)n1-c1ccc(C(=O)O)cc1
CCC(=O)N1CCN(c2ccc(Cl)cc2NC(=O)c2ccc(N3CCCC3)c([N+](=O)[O-])c2)CC1
N#Cc1c(N2CCN(c3ccc(F)cc3)CC2)nc(N)c2c(N)nc3c(c12)CC(=O)N3C1CC1
COCCNS(=O)(=O)c1ccc2c(c1)n(C)c(=O)n2C
